Screen size: about 410,000 compounds; about 18,000 (4.4%) were called active. Roughly 7% stayed inconclusive and do not appear here. No stated cut-off is given here; in the data, active means activity change below about -60%; inconclusive means no clear call, values can overlap the other calls; inactive means above about -39%. This excerpt belongs to a sample that is enriched for actives.
experiment: qHTS Assay for inhibitors of the human cytomegalovirus (HCMV); details: HFF cells, HCMV-luciferase reporter, 72 h; at 57.5 µM; active compounds read low
Summary of the method: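 Cell-based, HFFs, 1000 cells/well, 16 h 37C; cpds in DMSO + HCMV-luc, MOI 1 PFU/cell; 72 h 37C; OneGlo luminescence after 5 min RT; norm. to buffer vs Salinomycin 10uM.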
On the % scale 0 is the no-effect control and ±100 the full control effect.

Structure (SMILES) | activity change, negative = inhibition
Cc1ccc(NC(=O)N2CCC(c3nc4c(nnn4Cc4c(F)cccc4Cl)c(=O)[nH]3)CC2)cc1 | -65.5% (active)
Cc1ccc(-n2c3nc(=O)[nH]c(=O)c-3cc3c(Cl)cccc32)cc1 | -14.6% (inactive)
Brc1ccc(Nc2c3c(nc4ncnn24)CCC3)cc1 | -30.4% (inactive)
CC(=O)c1ccc(NC(=O)CSc2nc(-c3ccccc3F)nc3c2c(=O)n(C)c(=O)n3C)cc1 | 0.932% (inactive)
COc1ccc(N2CCN(S(=O)(=O)CCNC(=O)C(c3ccccc3)c3ccccc3)CC2)cc1 | 1.25% (inactive)
CC(=O)Nc1ccc(S(=O)(=O)N2CCn3cccc3C2C)cc1 (stereo unspecified) | 36.8% (inactive)
COc1ccc(/C=C2/C(=O)N(c3ccccc3)N=C2C)c(OC)c1 | 67.9% (inactive)
O=c1onc(-c2cccs2)n1Cc1ccccc1 | -71.3% (active)
CCS(=O)(=O)N1CCN(C(=O)c2cccs2)CC1 | 14.1% (inactive)
COc1ccc(C)cc1N(CC(=O)NC(C)c1ccccc1)S(C)(=O)=O (stereo unspecified) | -5.84% (inactive)
CN(C)C(CNC(=O)c1cccc(S(=O)(=O)N2CCc3ccccc3C2)c1)c1ccccc1 (stereo unspecified) | 6.73% (inactive)
Cc1ccc2nc(COc3cccc(NC(=O)c4ccccc4Cl)c3)cc(=O)n2c1 | 0.182% (inactive)
COc1ccccc1CNc1nc(Nc2ccccc2Cl)c2sccc2n1 | -67.2% (active)
COc1ccc(S(=O)(=O)N2CCN(CC(=O)NCC3(N4CCOCC4)CCCCC3)CC2)cc1 | -36.1% (inactive)
Cn1c(=O)c(=O)n(C)c2cc(NC(=O)c3ccccc3Br)ccc21 | -5.7% (inactive)
Cc1ccc(Nc2cc(C)nc3c(C)ccc([N+](=O)[O-])c23)cc1 | -65.6% (active)
COc1ccc(C(CNC(=O)c2cc(S(=O)(=O)Nc3cccc(C)c3)ccc2C)N2CCCC2)cc1 (stereo unspecified) | -30.6% (inactive)
CCOc1cc(-c2nnc(SCC(=O)NC3CCCC3)nc2-c2ccc(OC)c(OCC)c2)ccc1OC | 24.6% (inactive)
CCc1ccc(Nc2nn3c(=O)c4cc5c(cc4nc3s2)OCO5)cc1 | 9.55% (inactive)
CCC1CCC2(CC1)NC(=O)N(CC(=O)Nc1ccc(OC)cc1)C2=O (stereo unspecified) | -8.02% (inactive)
CC(C)C(OC(=O)c1cccs1)C(=O)NC1CCCCC1 (stereo unspecified) | 55.6% (inactive)

Structure (SMILES) | activity change, negative = inhibition
C=CCOC(=O)C1=C[C@@H](c2ccccc2)C[C@@H](OCc2ccc(CO)cc2)O1 | -2.26% (inactive)
CCOc1ccc(N(CC)C(=O)C2CCN(S(=O)(=O)c3cccc4nonc34)CC2)cc1 | -9.41% (inactive)
CC(C)(C)C(=O)COC(=O)c1cc(S(=O)(=O)N2CCCCC2)ccc1N1CCOCC1 | -11.9% (inactive)
O=C(Nc1ccc(F)cc1)Nc1nnc([C@H]2C[C@H](O)[C@@H](CO)O2)s1 | 30.2% (inactive)
CC(CCCc1ccccc1)NC(=O)c1nn(-c2ccc(Cl)cc2)nc1CO (stereo unspecified) | -5.56% (inactive)
Cc1cc2c(cc1C)[n+](C)cn2CC(O)COCC1CC=CCC1 (stereo unspecified) | -71.1% (active)
Cc1cccc(NC(=O)c2nc(S(=O)(=O)Cc3ccccc3)ncc2Cl)c1 | -100% (active)
CCOC(=O)c1ccc(NC(=O)C2CC(=O)N(c3ccc(C(C)C)cc3)C2)cc1 (stereo unspecified) | 46.5% (inactive)
COc1c(Cl)cc(C(=O)N(Cc2ccccc2F)C2CCS(=O)(=O)C2)cc1Cl (stereo unspecified) | -5.18% (inactive)
O=C(CSCc1cnn(-c2ccccc2)c1-n1cccc1)NCc1ccc(Cl)cc1 | -3.89% (inactive)
CC1CCCN(S(=O)(=O)c2ccc3[nH]c(=O)cc(C(=O)NCCc4ccc(Cl)cc4)c3c2)C1 (stereo unspecified) | -16.9% (inactive)
C[C@@H]1NS(=O)(=O)c2cc(Cl)ccc2O[C@@H]1c1ccccc1 | -16.5% (inactive)
O=C(Cc1cccs1)N(CC1CCCO1)C1(C(=O)NC2CCCCC2)CCCCC1 (stereo unspecified) | -20.9% (inactive)
CSc1ccccc1NC(=O)CN(C)CC(=O)Nc1ccc(Cl)cc1[N+](=O)[O-] | -26.6% (inactive)
O=S(=O)(NCCc1ccc(F)cc1)c1cccc2cccnc12 | -31.1% (inactive)
N#C[C@]1(S(=O)(=O)c2ccccc2)C[C@@H]2ON=C(c3cccc(Br)c3)[C@@H]2C1 | -79.5% (active)
O=C(CSc1nc(-c2cccc(F)c2)[nH]c1-c1ccccc1)Nc1ccc2c(c1)OCO2 | -87.5% (active)
CCOC(=O)c1scc(-c2ccccc2)c1S(=O)(=O)Nc1ccccc1F | -9.83% (inactive)
CCOC(=O)c1c(NC(=O)c2ccc(S(=O)(=O)N(CC)CC)cc2)sc2c1CCCCC2 | 49.3% (inactive)
Cc1ccccc1NC(=O)c1c(NC(=O)c2ccccc2F)sc2c1CCC(C)C2 (stereo unspecified) | -1.03% (inactive)
